Measured values reported in PubChem BioAssay.

Molecular target: Fibroblast growth factor 2 (Homo sapiens) (UniProt P09038)
Assay: basic fibroblast growth factor binding to printed compounds – biochemical, small-molecule microarray, 635/667 nm fluorescence, primary screen (AID 1133)
Settings: FGF2, fluorescence 635/667, higher = more signal

Chain of Fibroblast growth factor 2 (Homo sapiens) (P09038 whole entry, looked up): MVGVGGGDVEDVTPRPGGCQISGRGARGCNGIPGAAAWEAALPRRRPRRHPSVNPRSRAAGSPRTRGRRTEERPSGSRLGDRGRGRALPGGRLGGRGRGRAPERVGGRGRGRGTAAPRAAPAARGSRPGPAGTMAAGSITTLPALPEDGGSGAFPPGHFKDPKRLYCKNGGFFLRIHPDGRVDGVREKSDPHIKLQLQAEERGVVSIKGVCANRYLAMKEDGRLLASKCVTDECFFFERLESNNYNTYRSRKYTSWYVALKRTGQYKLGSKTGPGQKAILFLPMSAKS

SMILES | composite z-score
C=CCN1C(=O)[C@@]2(Cc3ccccc31)N=C(c1ccc(OCCCO)cc1)O[C@H]2c1ccccc1 | 0.988
CN(C)CCCCCCNC(=O)[C@H]1C[C@H]2C(=O)N[C@@H](CCCCN)C(=O)N2[C@H]1c1cccc(OCCO)c1 | 0.844
COc1cc2c(cc1OC)CN(C(=O)[C@H]1[C@@H]3C(=O)O[C@@H](c4ccccc4)[C@@H](c4ccccc4)N3[C@@H](c3ccc(O)cc3)[C@]13C(=O)Nc1ccccc13)CC2 | 0.39
C=CC1(C(=O)OC)CC=C(C(=O)OC)CC1 (stereo unspecified) | 0.653
CCCC=C(CCC)[C@@H](NC(=O)c1cccs1)c1ccc(C(F)(F)F)cc1 | 0.0183
C=CCNC(=O)[C@@H]1[C@H]2C(=O)O[C@H](c3ccccc3)[C@H](c3ccccc3)N2[C@H](c2ccccc2OCCO)[C@@]12C(=O)N(C(=O)OCCOC)c1ccccc12 | 1.49
COC(=O)C[C@H]1O[C@]2(C(=O)N(C)c3ccccc32)[C@@H](C)[C@@H]1[Si](C)(C)F | 2.03
C=CCOC(=O)[C@@H]1[C@H]2C(=O)O[C@H](c3ccccc3)[C@H](c3ccccc3)N2[C@H](c2ccc(OCCOC(=O)[C@@H]3C[C@@H]4C(=O)NCC(=O)N4[C@@H]3c3ccc(O)cc3)cc2)[C@@]12C(=O)Nc1ccc(I)cc12 | 1.27
COc1ccc(CCNC(=O)[C@@]2(C)c3ccccc3C(=O)N(C(C)C)[C@H]2c2ccc(CO)cc2)cc1 | 0.493
C=C(CC1([C@@H](NP(=O)(c2ccccc2)c2ccccc2)[C@H]2C[C@@H]2CCCC)CC1)c1ccccc1 | 0.0962
COC(=O)[C@H](Cc1ccccc1)N1CC2=C[C@@H](C3CC3)n3c(=O)n(C)c(=O)n3[C@H]2[C@@H]1[C@@H](O)Cc1ccccc1 | 0.212
